Assay results reported in PubChem BioAssay AID1159580 (chemical genetic matrix, 2015).
In all, about 5,500 compounds went through this assay and about 2,000 (36%) were called active. Not shown: some 18% with an inconclusive outcome. Cut-off read from the data, not from the text of the source: active = normalized growth mostly below about 0.91 (no sharp cut-off); inconclusive = no clear call, values can overlap the other calls; inactive = mostly above about 0.92. This is one part of the list.

Experiment: chemical genetic growth profiling, strain panel (AID 1159580);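 note: tested at 20 µM; growth read once vehicle control cultures reached saturation at 30 °C; 1 = growth at the plate median or of vehicle wells; lower values mean less growth of the strain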
Conditions: S. cerevisiae deletion strains, growth OD

Measured: normalized growth

O=c1c(O)c(-c2ccc(O)cc2)oc2ccccc12
active: locus YAL021C, strain ccr4, hits give low values 0.576 | locus YAL026C, strain drs2, hits give low values 0.707 | locus YAL030W, strain snc1, hits give low values 0.809 | locus YBL061C, strain skt5, hits give low values 0.714 | locus YBR009C, strain hhf1, hits give low values 0.7 | locus YBR023C, strain chs3, hits give low values 0.643 | locus YBR231C, strain swc5, hits give low values 0.794 | locus YBR279W, strain paf1, hits give low values 0.749 | locus YCL011C, strain gbp2, hits give low values 0.762 | locus YCL016C, strain dcc1, hits give low values 0.849 | locus YCL061C, strain MRC1, hits give low values 0.904 | locus YCL069W, strain vba3, hits give low values 0.816 | locus YDR069C, strain doa4, hits give low values 0.56 | locus YDR137W, strain rgp1, hits give low values 0.397 | locus YDR159W, strain sac3, hits give low values 0.792 | locus YDR195W, strain ref2 1.34 [resistant] | locus YDR297W, strain sur2, hits give low values 0.82 | locus YDR334W, strain swr1, hits give low values 0.831 | locus YDR335W, strain msn5, hits give low values 0.789 | locus YDR392W, strain spt3, hits give low values 0.284 | locus YEL003W, strain gim4, hits give low values 0.79 | locus YEL037C, strain rad23, hits give low values 0.853 | locus YEL061C, strain CIN8 (second series), hits give low values 0.885 | locus YER015W, strain faa2, hits give low values 0.615 | locus YER016W, strain bim1, hits give low values 0.863 | locus YER111C, strain swi4, hits give low values 0.745 | locus YER155C, strain BEM2 (second series), hits give low values 0.489 | locus YFR010W, strain ubp6, hits give low values 0.84 | locus YGL173C, strain kem1, hits give low values 0.499 | locus YGL240W, strain doc1, hits give low values 0.855 | locus YGL253W, strain hxk2, hits give low values 0.63 | locus YHR013C, strain ard1, hits give low values 0.506 | locus YHR027C, strain rpn1, hits give low values 0.546 | locus YHR030C, strain SLT2, hits give low values 0.847 | locus YHR142W, strain chs7, hits give low values 0.495 | locus YJL095W, strain BCK1 (second series), hits give low values 0.731 | locus YJL095W, strain BCK1, hits give low values 0.833 | locus YJL129C, strain trk1, hits give low values 0.717 | locus YJL164C, strain tpk1, hits give low values 0.564 | locus YJL166W, strain qcr8, hits give low values 0.538 | locus YJL187C, strain SWE1, hits give low values 0.725 | locus YKL160W, strain elf1, hits give low values 0.713 | locus YLL001W, strain dnm1, hits give low values 0.777 | locus YLL026W, hits give low values 0.809 | locus YLL041C, strain sdh2, hits give low values 0.91 | locus YLR027C, strain aat2, hits give low values 0.695 | locus YLR113W, strain HOG1, hits give low values 0.719 | locus YLR221C, strain rsa3, hits give low values 0.697 | locus YLR258W, strain gsy2, hits give low values 0.766 | locus YLR262C, strain YPT6 (second series), hits give low values 0.369 | locus YLR320W, strain mms22, hits give low values 0.426 | locus YLR342W, strain FKS1, hits give low values 0.757 | locus YLR370C, strain arc18, hits give low values 0.781 | locus YLR384C, strain iki3, hits give low values 0.905 | locus YML120C, strain ndi1, hits give low values 0.669 | locus YMR058W, strain fet3, hits give low values 0.179 | locus YMR205C, strain PFK2, hits give low values 0.56 | locus YMR231W, strain pep5, hits give low values 0.545 | locus YNL071W, strain lat1, hits give low values 0.471 | locus YNL209W, strain ssb2, hits give low values 0.458 | locus YNL248C, strain rpa49, hits give low values 0.837 | locus YOR001W, strain rrp6, hits give low values 0.695 | locus YOR070C, strain gyp1, hits give low values 0.666 | locus YOR080W, strain dia2, hits give low values 0.861 | locus YOR083W, strain WHI5, hits give low values 0.664 | locus YOR106W, strain vam3, hits give low values 0.319 | locus YOR231W, strain MKK1, hits give low values 0.847 | locus YOR265W, strain rbl2, hits give low values 0.816 | locus YOR270C, strain vph1, hits give low values 0.328 | locus YOR290C, strain snf2, hits give low values 0.641 | locus YPL051W, strain arl3, hits give low values 0.441 | locus YPL078C, strain atp4, hits give low values 0.651 | locus YPL106C, strain sse1, hits give low values 0.843 | locus YPL240C, strain hsp82, hits give low values 0.869 | locus YPL256C, strain CLN2, hits give low values 0.816
inactive: locus YBR171W, strain sec66, hits give low values 0.903 | locus YCR088W, strain abp1, hits give low values 0.962 | locus YDL005C, strain med2, hits give low values 0.965 | locus YDL040C, strain nat1, hits give low values 0.934 | locus YDR001C, strain nth1, hits give low values 0.936 | locus YGL167C, strain pmr1, hits give low values 0.921 | locus YGL227W, strain vid30, hits give low values 0.962 | locus YHR079C, strain IRE1, hits give low values 0.855 | locus YJL092W, strain hpr5, hits give low values 0.922 | locus YJL115W, strain asf1, hits give low values 0.971 | locus YJL154C, strain vps35, hits give low values 0.931 | locus YJR066W, strain TOR1, hits give low values 0.842 | locus YKR026C, strain gcn3, hits give low values 0.945 | locus YKR091W, strain srl3, hits give low values 0.937 | locus YLR357W, strain rsc2, hits give low values 0.9 | locus YMR125W, strain sto1, hits give low values 0.972 | locus YMR129W, hits give low values 0.932 | locus YNL183C, strain NPR1, hits give low values 0.838 | locus YNL322C, strain KRE1 (second series), hits give low values 0.909 | locus YNR049C, strain mso1, hits give low values 0.919
